# According to the supplement of paper PMC6555819:
# Tested on: VDR:RXRa (NR concentration 270 nM, RXRa partner concentration 90 nM)
# Assay: PBM binding z-score (relative to random genomic background probes); higher = stronger binding; sequences stand for … in GC…GCGATTGACAGCGTAGAATGAAGG
# Experimental: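 Protein-binding microarray (Agilent 4x180K custom design, double-stranded 60-nt probes: 5' GC cap, 34-nt variable region, 24-nt constant primer region; full probe sequence given). Purified or IVT nuclear receptor:RXRα heterodimers (3:1 NR:RXRα, mostly 270:90 nM) or homodimers were incubated for 1 h in PBS with 2% milk and no ligand, then detected with Alexa488 antibodies. Fluorescence from o1-orientation probes (~5 replicates averaged) was converted to z-scores against 500 random hg19 background probes. Variable regions are seed direct-repeat (DR0–DR5) sites, all their single-nucleotide variants and half-site ablations.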
row,Sequence,PBM binding z-score
1,CTCGAAAGGTCGTGCTCAGGTGAGTTTACCAAAC,3.98
2,CCTAGCAGGCCTATCTGGGTCACTCAAGGCTTGA,0.253
3,GCATATAGGCAATACAAGGTGAAAGTCCGATTGT,0.0245
4,TCTGCTAGGTCAGTTGGTCAGCTACCGAGCTGCC,0.106
5,ATATGTAGGTAAGCTGGGGTCATTCAGACTAGGC,5.49
6,CGAACTAGGTCATCCAGGACAGTGAATACATTGA,4.73
7,TAGCCTAGGTCATGGGCCAGTATGCCACGCGAAC,1.98
8,AGTCAAACTTCATCTAGGTAACGTAAGATATGCT,-0.0435
9,TCGAGTTGGTTACCAATGGGGCATTCAGCTTTCT,-0.461
10,CCTACTGGGCCATCAGGTCATTGAAATCAACGTT,1.28
11,ATCTCTAGTTAAAGTTCAGTGAAAGATCGATAGA,1.64
12,CCGACTAGGGCATAAGGTTACCATAAGCCAGCCC,0.257
13,CGTCAAAGTTCAACCAAGGTAACGTAAAGCACGC,4.77
14,TGATATAGGTAATACAGGTGAAAGTCGGCATCTA,0.523
15,CCTAGCAGGCCAGGATCACTCAAGCATTTCGCTT,-0.583
16,CCTACTGGGCGAAAGGTCATTGATTCCAATGCTC,4.43
17,ATCTCTAGGTGACAAGTTCAGTGAAAGAGAGGAC,1.63
18,CAAACTAGGTCACGACAGGTCAAAGTCGAATGAC,6.07
19,ATCTCTAGGAAAAGATAGTTCAGTGAATGCAAAT,0.581
20,GCTAGTTGGACAGTAAAAGGTCACACACCGGTCG,3.84

row,Sequence,PBM binding z-score
1,CCTGGGAGGACAGAAGGTCAGAGCTGTCCGCTTT,1.04
2,GCTCGGAGGACAAGGCCAGAGCTTTGTCCGTAGA,-1.03
3,CGTCCAAGGTCAATGCTAGGTCAATGAAAGCATT,5.33
4,TTACCAAGGGGAAGGTCGTTGATCCCTCTGTAGA,0.561
5,CCGGCTAGGTCATGGTCAGCTAATCTACAGTATG,1.63
6,TAGCCTAGGTCTTTCAGGGGCCAGTATAGAAAGC,-0.481
7,GGAACGAGGGCAAAGTTGTTAGCATCTGTCGACG,1.09
8,TTACCAAGGTGAAAGATCGTTGATGCACGCCTTG,0.0935
9,AGAACGAGCGCAATGAGTTGATAGCACGGGTGGC,-0.0491
10,ACTATTCGTTGAGACGAGGGCAACCGATAGGTTG,0.454
11,CATACAGCGTCAGCTAGGCCAGAGTAGGGACGGC,-0.851
12,AGAACGAGGGCAATGAGTTAATAGCACGGGTGGC,4.04
13,TCTTGTAGATCATCAGGTTAAGAAAGCTGGCCAA,0.814
14,TCTTGTAGTTCAAGCAGGTTAAGAAAGCCTGAGT,3.32
15,ACTTACGGGTCAACGAGGTTATAGAACGCGTATA,7.78
16,CGTAGTTGGTCAAGGTCACACACGCTATAGGTAC,4.2
17,TCAGTCAGGTGAAGGTAACTCAGGTACGCAGTCG,0.652
18,TCCAGTAGGTTAGTCGGGGCATTCAGCCAACATA,2.47
19,GGAACGTGGGCAAAGTTGATAGCATCTGTCGACG,-0.399
20,AGAACGAGGGCACGCTGAGTTGATAGAAGAGTAG,2.26
